From PubChem BioAssay (Tox21) come the findings set out here.

Assay [1] in a line: qHTS assay to identify small molecule agonists of the hypoxia (HIF-1) signaling pathway - cell viability counter screen (AID 1224844; calls by dose curve; further: nearly all actives have a fitted effect of over 50% in size). Summed up:
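In this counter screen, HRE-bla ME-180 cell viability after 17 hrs of compound exposure at 37C was read by CellTiter-Glo luminescence, multiplexed with the beta-lactamase reporter measurement.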

A short description of assay [2]: qHTS assay to identify small molecule agonists of H2AX (AID 1224845; active means well fitted activation curve with a large enough effect in the signal ratio in the repeat runs, not every such curve was filed as active; the % refers to the signal ratio). Summed up:
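Phospho-H2AX Ser139 measured by HTRF (ex 320 nm; em 665 and 620 nm) after 24 hr antibody incubation. Compounds, 15 concentrations, 0.76% DMSO, were applied to CHO-K1 cells for 3hr at 37C before lysis.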

The nature of assay [3]: qHTS assay to identify small molecule agonists of the hypoxia (HIF-1) signaling pathway (AID 1224846; active means well fitted activation curve with a large enough effect in the signal ratio in the repeat runs, not every such curve was filed as active; the % refers to the signal ratio). In a few lines:
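ME-180 HRE-bla reporter cells; compounds in DMSO, 17 h at 37C; read-out beta-lactamase via CCF4-AM FRET.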

Assay [4] can be described thus: qHTS assay to identify small molecule agonists of H2AX - cell viability counter screen (AID 1224847; calls by dose curve; further: top concentration of the series differs between compounds; nearly all actives have a fitted effect of over 30% in size). In a few lines:
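Wild-type CHO-K1 cells (10% FBS medium) were plated overnight at 37C, exposed to compounds at 15 concentrations for 3 hr at 37C (0.76% DMSO final), and viability was read as CellTiter-Glo luminescence after 30 min at room temperature.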

The nature of assay [5]: qHTS assay to identify small molecule agonists of the estrogen related receptor (ERR) signaling pathway from Tox21 library (AID 1224849; calls by dose curve; further: nearly all actives have a fitted effect of over 15% in size). As to conditions: ERR reporter cell line, ONE-Glo luciferase, 18 h; at 92.4 µM (top of the series) unless noted. In a few lines: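 Luciferase activity in ERR pathway reporter cells served as the agonist readout; exposure lasted 18 h at 37 C, with ONE-Glo detection after 30 min at room temperature.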

The nature of assay [6]: qHTS RealTime-Glo MT Cell Viability Assay in HepG2 cells - 24 hour (AID 1224867). Further: nearly all actives have a fitted effect of over 50% in size. Summed up:
(§1)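 Cell number in HepG2 cultures estimated from NanoLuc luminescence generated by metabolic reduction of a prosubstrate by living cells. The homogeneous, nonlytic format allowed repeated reads at 0, 8, 16, 24, 32 and 40 h of compound exposure.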

A short description of assay [7]: qHTS RealTime-Glo MT Cell Viability Assay in HEK293 cells - 32 hour (AID 1224868). Further: nearly all actives have a fitted effect of over 50% in size. Further: potency means the concentration at half of the fitted maximal effect. In a few lines: (§2)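 Homogeneous bioluminescent viability format in HEK293 cells (600 cells/well). Following 5 h at 37 C/5% CO2, 23 nL compound was pintooled; the signal was measured repeatedly during 40 h incubation.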
A short description of assay [8]: A CellTox Green Cytotoxicity Assay to monitor cytotoxicity in HEK293 cells - 0 hour (AID 1224869). Further: nearly all actives have a fitted effect of over 50% in size. In a few lines: (§3)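 Real-time, in one plate: 600 HEK293 cells/well with dead-cell DNA dye, pinned compound after 5 h, 37 C incubation over 40 h; viable cells give no appreciable fluorescence.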
Assay [9] in a line: qHTS RealTime-Glo MT Cell Viability Assay in HepG2 cells - 40 hour (AID 1224870). Further: nearly all actives have a fitted effect of over 50% in size. Summed up: (§4)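 Real-time viability: cells seeded at 600 per well together with NanoLuc and cell-permeant prosubstrate, compounds added after 5 h incubation. Luminescence tracked at 0, 8, 16, 24, 32 and 40 h of exposure.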
The nature of assay [10]: A CellTox Green Cytotoxicity Assay to monitor cytotoxicity in HEK293 cells - 40 hour (AID 1224871). Further: nearly all actives have a fitted effect of over 45% in size. In a few lines:
as §3

Assay [11] can be described thus: qHTS RealTime-Glo MT Cell Viability Assay in HEK293 cells - 16 hour (AID 1224872). Further: nearly all actives have a fitted effect of over 50% in size. Further: potency means the concentration at half of the fitted maximal effect. In a few lines: as §2
Assay [12] can be described thus: qHTS RealTime-Glo MT Cell Viability Assay in HepG2 cells - 8 hour (AID 1224873). Further: nearly all actives have a fitted effect of over 55% in size. In a few lines: as §4
Assay [13] is described as follows: qHTS RealTime-Glo MT Cell Viability Assay in HEK293 cells - 40 hour (AID 1224874). Further: nearly all actives have a fitted effect of over 50% in size. Further: potency means the concentration at half of the fitted maximal effect. As to conditions: RealTime-Glo luminescence; max response: hits give low values. Summed up:
(§5)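 Kinetic, non-lysing viability readout. Seed HEK293 (600/well) with reagent, incubate 5 h at 37 C/5% CO2, pin 23 nL compound in DMSO, incubate at 37 C, read luminescence at 0, 8, 16, 24, 32, 40 h.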

Assay [14] in a line: A CellTox Green Cytotoxicity Assay to monitor cytotoxicity in HEK293 cells - 24 hour (AID 1224875). Further: nearly all actives have a fitted effect of over 45% in size. In a few lines:
as §3

Assay [15] is described as follows: A CellTox Green Cytotoxicity Assay to monitor cytotoxicity in HepG2 cells - 16 hour (AID 1224876). Further: nearly all actives have a fitted effect of over 45% in size. Summed up: (§6)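 Cytotoxicity was tracked as dead-cell DNA fluorescence in HepG2 cells treated with test compounds at 37 C; each time-point value comes from one kinetic series spanning 0, 8, 16, 24, 32 and 40 h.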
Assay [16] can be described thus: qHTS RealTime-Glo MT Cell Viability Assay in HepG2 cells - 32 hour (AID 1224877). Further: nearly all actives have a fitted effect of over 55% in size. Summed up:
as §1

Assay [17] in a line: A CellTox Green Cytotoxicity Assay to monitor cytotoxicity in HepG2 cells - 24 hour (AID 1224878). Further: nearly all actives have a fitted effect of over 45% in size. Summed up:
as §6

Assay [18] can be described thus: A CellTox Green Cytotoxicity Assay to monitor cytotoxicity in HepG2 cells - 40 hour (AID 1224879). Further: nearly all actives have a fitted effect of over 40% in size. In a few lines:
as §6

Assay [19] can be described thus: qHTS RealTime-Glo MT Cell Viability Assay in HEK293 cells - 0 hour (AID 1224880). In a few lines: as §5
Assay [20] in a line: qHTS assay to identify small molecule antagonists of the estrogen related receptor (ERR) signaling pathway from Tox21 library (AID 1224848). Further: nearly all actives have a fitted effect of over 50% in size. Summed up:
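ERR cell line, 2,000 cells/well. 6 h settle, then compound (DMSO) added; 18 h at 37 C; ONE-Glo luminescence after 30 min RT.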

A number with no mark means an inactive call. Records with an inconclusive call do not appear. Activity calls are given as the source filed them. Unless noted, the call rests on the fitted dose curve; in most records, active means well fitted curve in the direction sought with a large enough effect in the repeat runs; inconclusive means weak or mixed curves; inactive means no such curve, though single readings can be large; an effect the other way counts as inactive or inconclusive.
On the % scale 0 is the no-effect control and ±100 the full control effect.

`COc1ccc2[nH]c(S(=O)Cc3ncc(C)c(OC)c3C)nc2n1` (stereo not drawn): the Potency entry in assay [1], in assay [2], in assay [4], in [6], in assay [7] and in [8] was “inactive” each time. For the same molecule, the Potency entry in [9], in assay [10], in assay [11], in [12], in assay [14] and in assay [15] was “inactive” throughout. In addition, the Potency entry in assay [16], in assay [17], in [18] and in assay [19] was “inactive” each time. For the same molecule, the molecule was classed as inactive in assay [3]. The activity change, positive = activation in [5] was -23.9% [at 42.5 µM]. In addition, the max response in [13] is -17.3%.

Consider `C=CCCCCCC`, for which the Potency result in assay [1], in assay [2], in assay [4], in [6], in [7] and in assay [8] was “inactive” each time. Besides, the Potency result in [9], in assay [10], in assay [11], in [12], in [14] and in [16] was “inactive” in each case. Moreover, the Potency entry in [17], in assay [18] and in [19] was “inactive” each time. Besides, the outcome in [3] was inactive. The activity change, positive = activation in [5] is 4.67%. In addition, the max response in [13] is 9.99%.

For the molecule `CCN(CC)CCOC(=O)C1(c2ccccc2)CCCC1`, the Potency result in [1], in assay [2], in [4], in assay [20], in [6] and in assay [7] was “inactive” each time. For the same molecule, the Potency entry in [8], in assay [9], in [10], in assay [11], in assay [14] and in assay [15] was “inactive” throughout. Also, the Potency result in assay [16], in assay [17] and in assay [19] was “inactive” in each case. Besides, the call in [3] was inactive. Besides, the activity change, positive = activation in assay [5] is 0.628% [at 42.5 µM]. Besides, the max response in assay [13] is -9.49%.

As for `C=C(C)C(=O)OCCOc1ccccc1`, the Potency entry in assay [1], in assay [2], in assay [4], in assay [20], in assay [6] and in [7] was “inactive” in each case. The Potency result in assay [8], in [10], in [11], in [14], in assay [15] and in assay [16] was “inactive” in each case. Besides, the Potency entry in assay [17], in assay [18] and in [19] was “inactive” throughout. The call in assay [3] was inactive. The activity change, positive = activation in assay [5] is 3.64%. Also, the max response in [13] is 8.99%.

`CC(C)(Oc1ccc(Cl)cc1)C(=O)OCCCOC(=O)C(C)(C)Oc1ccc(Cl)cc1`: the Potency result in assay [1], in assay [2], in assay [4], in assay [6], in assay [7] and in assay [8] was “inactive” each time. Further, the Potency entry in assay [9], in assay [10], in [12], in assay [14], in assay [15] and in assay [16] was “inactive” in each case. The Potency result in assay [17], in [18] and in assay [19] was “inactive” in each case. The molecule was classed as inactive in [3]. Moreover, the max response in [13] was -17.7%.

On to `Oc1ccc(Cc2ccccc2)cc1`, for which the Potency entry in assay [1], in assay [2], in assay [20], in [6], in [8] and in assay [9] was “inactive” in each case. Moreover, the Potency entry in assay [12], in [16] and in [19] was “inactive” throughout. Besides, the result in [3] was inactive. Moreover, the activity change, positive = activation in assay [5] is 2.56%. In addition, the Potency in assay [7] is 36 µM (active); in [11] it was 36 µM (active); in assay [13], 40.4 µM (active).

For the molecule `Nc1ccc(C(=O)N2CC3CC(CN(Cc4ccccc4)C3)C2)cc1`, the Potency entry in [1], in assay [2], in assay [4], in assay [20], in assay [6] and in assay [7] was “inactive” in each case. In addition, the Potency entry in assay [8], in [9], in [10], in [11], in assay [12] and in [14] was “inactive” each time. For the same molecule, the Potency entry in assay [15], in [16], in [17], in assay [18] and in assay [19] was “inactive” throughout. Further, the activity change, positive = activation in [5] is -11% [at 42.5 µM]. For the same molecule, the max response in assay [13] was -8.65%.
